Source: PubChem (National Center for Advancing Translational Sciences (NCATS))
AMA1 RON2 block – qHTS for Inhibitors of AMA1-RON; Towards Development of Antimalarial Drug Lead: Primary Screen; AID 720542, 2013; AlphaScreen AMA1-biotinylated RON2 peptide binding; Plasmodium falciparum AMA1 (3D7) - RON2 peptide interaction; Potency, µM (doses to about 58.2 µM), usual class: inhibitors; 0.2% of 360,000 active; note: nearly all actives have a fitted effect of over 45% in size
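AMA1 (3D7) with his tag at 25 nM final met compounds first, then biotinylated RON2 peptide at 25 nM; detection used donor plus acceptor beads, 10 µg/mL apiece, read by AlphaScreen after 30 min at room temperature.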
Pf growth 48h – Primary qHTS for delayed death inhibitors of the malarial parasite plastid, 48 hour incubation | P. falciparum luciferase growth in erythrocytes, 48 h | Potency, µM (top dose mostly 28.7 µM), most hits filed as inhibitors | 5.9% of 310,000 active | AID 504832, 2011
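Growth was read as firefly luciferase luminescence after a 48 h, 37 C, 5% CO2 exposure of compounds to reporter-bearing P. falciparum cultures (0.1% parasitemia, 2% hematocrit final) in Albumax-supplemented RPMI 1640.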
NS1 function inh – qHTS Assay for Inhibitors of Influenza NS1 Protein Function; 0.4% of 270,000 active; Potency, µM (top dose mostly 46.1 µM); calls by dose curve; note: actives are rising curves; nearly all actives have a fitted effect of over 50% in size
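OD600 was taken as the measure of yeast growth restored by compound in an NS1-expressing S. cerevisiae strain. Cells had been washed out of glucose medium and diluted 1:100 into galactose -URA medium, pH 6.0.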
SARS PLpro yeast – qHTS of Yeast-based Assay for SARS-CoV PLP; S. cerevisiae expressing SARS-CoV PLpro, growth rescue; 0.19% of 330,000 active; Potency, µM (titrated, usually from 32.9 µM), actives largely listed as activators; calls by dose curve; note: nearly all actives have a fitted effect of over 55% in size
HCV inhibitor – qHTS Assay for Inhibitors of Hepatitis C Virus (HCV); 3.4% of 340,000 active; Huh7.5.1 HCVcc-Cre infection, luciferase reporter, 44 h; Potency, µM (doses to about 41.8 µM), most hits filed as inhibitors
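Antiviral activity was scored by luciferase reporter output from cells infected with HCVcc-Cre (~0.5 moi) in presence of compound, 44 h infection period, cells seeded 1,000/well 4 h prior.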
Pf growth 96h – Primary qHTS for delayed death inhibitors of the malarial parasite plastid, 96 hour incubation | 6.9% of 320,000 active | Potency, µM (titrated, usually from 28.7 µM), usual class: inhibitors | P. falciparum luciferase reporter growth, 96 h
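Two-generation exposure (96 h) targets delayed-death phenotype. Reporter parasites carrying integrated firefly luciferase, in red cells at 2% hematocrit and 0.05% parasitemia final, kept at 37 C, 5% CO2; luminescence loss indicates inhibition.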
Numbers stand for hits; - = inactive; ? = inconclusive; . = no result shown; [ ] = dose if it differs, or a comment. In the library only some 12% were active in any assay of this set; here they are far more common. Unless noted, calls come from the whole dose curve; as a rule, active = well fitted curve in the direction sought with a large enough effect; inconclusive = small, poorly fitted or top-dose-only effect, or another doubt; inactive = no such curve, though single readings can be large; an effect the other way counts as inactive or inconclusive.

SMILES	AMA1 RON2 block	Pf growth 48h	NS1 function inh	SARS PLpro yeast	HCV inhibitor	Pf growth 96h
CCOC(=O)c1c(NC(=O)C2=C(C)NC(=S)NC2c2ccc(F)cc2F)sc(C)c1C (stereo not given)	-	-	-	-	?	-
CCCn1c2c(c(=N)c3c1CCC3)CCCC2	-[11.6 µM]	0.37µM	-	-	-	0.117µM
Cc1ccc(C(=O)NCC2CCCN2S(=O)(=O)c2ccc(C)cc2)cc1 (stereo not given)	-	?	.	-	-	10µM
COc1ccc(CCNC(=O)c2ccc([N+](=O)[O-])cc2)cc1	-	-	-	-	-	-
CC(=O)NC(CSC(CC(=O)c1ccco1)c1ccc(C)cc1)C(=O)O (stereo not given)	-	-	.	-	-	-
COc1ccc(C(CCNC(C)c2ccccc2)C(C)C)cc1 (stereo not given)	-	9.28µM	-	-	?	9.28µM
COc1ccc(C(=O)CN2CCN(c3cc(C)nc4ccccc34)CC2)cc1	-	?	-	-	10µM	?
CCN(CC)S(=O)(=O)c1ccc(C(=O)NCC(c2ccc(OC)cc2)N2CCOCC2)cc1 (stereo not given)	-	?	-	-	-	?
Nc1nc(-c2ccc(Cl)cc2)c(S(=O)(=O)c2ccccc2)s1	-	-	.	-	-	-
CCOC(=O)[C@]12CCCC=C1N(CCC1=CCCCC1)C(=O)[C@H](CC(=O)NCc1ccccc1)C2	-	.	.	.	.	.
Cc1ccc(C(=O)N2CCN(Cc3ccc4c(c3)OCO4)CC2)cc1S(=O)(=O)N1CCOCC1	-	?	-	-	?	10.4µM
COc1ccc(N(C(=O)c2ccncc2)S(=O)(=O)c2ccccc2)cc1	-	-	-	-	-	?
CCN(CC)c1ccc2nc3ccccc3[n+](CC)c2c1	?	-	-	-	6.3µM	?
CCC(C)c1ccc(NC(=S)NN2CCOCC2)cc1 (stereo not given)	-	-	-	?	-	?
O=C(CCCn1c(SCC(=O)NC2CCCC2)nc2ccccc2c1=O)NCC1CCCO1 (stereo not given)	.	.	-	.	.	.
CCOC(=O)N1CCN(C(=O)/C(=C/c2ccc(F)cc2)NC(=O)c2ccccc2)CC1	-	-	-	-	-	3.29µM
CC1(c2nc3ccccc3[nH]2)CCC(=O)N1C1CC1 (stereo not given)	-	.	.	.	.	.
CC(=O)N1CCN(C(=O)c2ccc3oc(CCCc4ccccc4)nc3c2)CC1	-	-	-	?	-	13µM
CC(=O)n1cc([C@@H]2C=C(C(=O)Nc3ccccc3)O[C@H](OCc3ccc(CO)cc3)C2)c2ccccc21	-	?	?	-	?	5.9µM
Nc1nc(SCCc2ccccc2)c2[nH]cnc2n1	.	.	-	.	.	.
CCOCc1c(C(=O)N2CCN(CCOc3ccc(Cl)cc3)CC2)oc2ccccc12	?	?	.	-	5.62µM	-
O=C(Nc1ccncc1)c1cc(F)cc(F)c1	-	?	-	-	-	2.94µM
O=C(CN1CCN(c2ccccc2O)CC1)Nc1cccnc1Cl	?	-	.	-	?	?
O=C(CCCn1c(SCc2cc(=O)n3ccccc3n2)nc2ccccc2c1=O)NCC1CCCO1 (stereo not given)	-	-	.	-	-	?
CCCCn1c(N)c(N(CC(C)C)C(=O)C(C)SCc2nc3sc(C)c(C)c3c(=O)[nH]2)c(=O)[nH]c1=O (stereo not given)	-	12µM	.	-	-	-
SMILES	AMA1 RON2 block	Pf growth 48h	NS1 function inh	SARS PLpro yeast	HCV inhibitor	Pf growth 96h
COc1cc(C)ccc1OCC(=O)NC1CCCCCC1	-	-	.	-	-	-
Cc1cc(OCC(=O)Nc2ccc(CN3CCOCC3)cc2)c2c(C)cc(=O)oc2c1	-	?	-	-	-	?
Oc1ccc2c(c1)OCC1(O)Cc3cc(O)c(O)cc3C21 (stereo not given)	13µM	.	.	.	25µM	.
C=CCN(C(=O)c1cccc(C(F)(F)F)c1)C1(C(=O)Nc2ccccc2)CCN(C(C)C)CC1	-	?	-	-	?	7.4µM
COc1ccc(C(CNC(=O)CNC(=O)c2ccccc2Cl)N2CCCC2)cc1 (stereo not given)	-	?	.	-	-	?
CCCn1c(-c2ccc(OC)cc2)nc2c(=O)n(C)c(=O)[nH]c21	-	-	-	-	-	.
Cc1ccccc1-c1nnn(CC(=O)N(C)CC(=O)Nc2ccccc2C(F)(F)F)n1	-	-	.	-	?	-
Cc1cccc(OCC(=O)NNC(=O)CCc2ccccc2)c1	-	-	-	-	-	-
C=CCN(CC=C)C(=S)NC(=O)c1ccc(OC)c(Br)c1	-	10.4µM	-	-	-	14.7µM
O=C(Cc1ccc(NC(=O)C2CCN(C(=O)C3CCC3)CC2)cc1)Nc1ccc(C(=O)N2CCOCC2)cc1	-	.	.	.	-	.
CCN(C(=O)COC(=O)c1ccccc1NCCO)c1cccc2ccccc12	-	?	.	.	?	10.4µM
COC(=O)CC(c1ccc(C#N)cc1)n1c(C)ccc1C (stereo not given)	-	9.28µM	-	-	-	13.1µM
COc1ccc(N(C(=O)c2cccnc2)S(=O)(=O)c2ccc(Cl)cc2)cc1	-	-	-	?	?	5.22µM
Cn1c(CC(=O)Nc2ccccc2)c(Sc2ccccc2)c2ccccc21	-	?	-	-	-	8.28µM
COc1ccccc1NS(=O)(=O)c1cccc(NC(=O)c2cncc(Br)c2)c1	-	.	.	-	12.6µM	.
COc1ccccc1NC(=O)CSc1nnc(COc2ccccc2C)o1	-	-	-	-	?	-
CCOc1ccc(NC(=O)CN2CCN(C(=O)c3ccco3)CC2)cc1S(=O)(=O)N1CCCC1	-[11.6 µM]	?	.	-	-	15µM
Cc1ccc(CNC(=O)CCc2cn(C)c3ccccc23)cc1	-	-	-	-	-	13µM
Cc1c(CCOC(=O)c2ccc(Cl)cc2Cl)sc[n+]1CC(=O)c1ccccc1	-	.	.	-	13µM	.
Cc1cc(C)cc(OCC(=O)Nc2ccc(CN3CCCCC3)cc2)c1	-	12µM	-	-	-	?
Cc1ccc[n+](CC(=O)c2ccc(-c3ccccc3)cc2)c1	-	-	-	-	-	?
C=CC[n+]1ccc(/C=C2\C=Cc3cc(C)ccc3N2CC)c2ccccc21	?	?	.	-	2.51µM	-
COc1cccc(CC(NC(C)=O)C(=O)NC2CCN(S(=O)(=O)c3ccc(NC(C)=O)cc3)CC2)c1 (stereo not given)	-	-	-	-	-	-
